The values that follow come from PubChem BioAssay (NCATS).

Records with an inconclusive call do not appear. The source made the active and inactive calls. Calls come from the whole dose curve; as a rule, active = well fitted activation curve with a large enough effect; inconclusive = small, poorly fitted or top-dose-only effect; inactive = flat fitted curve, though single readings scatter. Bridge positions count the residues as written; N and C are the ends. Square brackets hold non-standard residues; d marks the D form. Side chains are listed from the residue outwards. Peptide text beside a SMILES is read from it. * marks the point of attachment. Phg(4-OMe) = COc1ccc([C@H](N)C(=O)O)cc1; d(aIle) = CC[C@H](C)[C@@H](N)C(=O)O; d(aThr) = C[C@@H](O)[C@@H](N)C(=O)O; NMeF = CN[C@@H](Cc1ccccc1)C(=O)O; Isobutyryl = CC(C)C(=O)*

A short description of the test: HEK293 12hr Apoptosis Induction qHTS against the NCATS CANVASS Library (AID 1347361). Note: 0% is about no effect. To be noted: HEK293 caspase-3/7 Caspase-Glo luminescence; series mostly up to 46.1 µM; caspase activation: at the top concentration. In outline:
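Cells are seeded, dosed with an 11-point compound series and incubated 12 hours. Caspase-3/7 activity is detected by luminescent DEVD-substrate reagent after 15 minutes at room temperature.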
Background: In qHTS, concentration-response curves come from the screen itself.
Regarding `CC(C)=CCC[C@]12c3cc4c(cc3CC[C@@]1(C)[C@H](C)CC[C@@H]2O)[nH]c1ccccc14`, the “caspase activation” value is 2.86% (inactive).
As for `C/C=C/C1C=CC2CC(C)CC(C)C2C1C(=O)CC(=O)NC(CO)C/C=C/CCCCC` (configuration not stated), the figure is 18.1% (inactive); as for `C=C1CC[C@@H](Br)C(C)(C)[C@]12CC=C(C)C(=O)C2`, 7.96% (inactive); as for `C=CC(CCCCC)C1C(=O)NC(=O)C1C(=O)C1C(/C=C/C)C=CC2CC(C(=O)O)CC(C)C21` (configuration not stated), 3.73% (inactive).
Next, `C=C[C@@]1(C)CC[C@@H]([C@H](C)C(=O)/C=C/C(C)(C)O)O1`: 2.95% (inactive); `O=C1CC2OCC=C3CN4C5CC3C2[C@@H]2N1c1ccccc1[C@]52C[C@@H]4C1=C[C@H]2C3CC4N(CC[C@@]45c4ccccc4N(C1=O)[C@@H]25)C/C3=C/CO` (some centres not stated): 12.9% (inactive).
For `C=C1CC[C@@H](O[C@H]2C[C@@](O)([C@H](C)NC(=O)c3[nH]c(C)c(Cl)c3Cl)[C@H](O)[C@@H](C)O2)[C@@H]2C=C[C@H](C)C(/C(O)=C3/C(=O)[C@H](C(C)C)N([C@@H]4O[C@H](C)[C@H](OC(N)=O)[C@H](OC(C)=O)[C@@H]4OC)C3=O)[C@@H]12` (some centres not stated), the “caspase activation” value is 2.33% (inactive).
Next, `CC[C@H](C)[C@H]1NC(=O)[C@@H](NC(=O)C(C)C)[C@@H](C)OC(=O)[C@H](COC(=O)CNC(C)=O)NC(=O)[C@@H]([C@@H](C)O)NC(=O)[C@H](Cc2ccccc2)N(C)C(=O)[C@H](c2ccc(OC)cc2)NC1=O` (Isobutyryl-T[d(aIle)][Phg(4-OMe)][NMeF][d(aThr)]S([Gly-Ac]); ester 1-C): 4.34% (inactive); `C=C(C)CC[C@H](Cc1c(O)cc(O)c2c1O[C@H](c1ccc(O)cc1)CC2=O)C(=C)C`: 2.21% (inactive).
As for `COc1c(O)cc2c(c1O)C(=O)c1c(coc1C)C2=O`, the figure is 2.9% (inactive).
Next, `C[C@]12CC[C@]3(C1)[C@H](CC2=O)C[C@@H](OC(=O)c1ccccc1)[C@H]1[C@](C)(C(=O)O)CCC[C@@]13C`: 12% (inactive); `Cc1occ2c1C(=O)c1c(cc(O)c(O)c1O)C2=O`: 0.929% (inactive).
As for `COc1ccc2[nH]c3c(c2c1)CCN1C[C@H]2C[C@@H](OC(=O)c4cc(OC)c(OC)c(OC)c4)[C@H](OC)[C@@H](OC)[C@H]2C[C@H]31`, the “caspase activation” value is 7.26% (inactive).
Next, `C=C[C@](Cl)(CBr)CCC=C(C)C`: -1.29% (inactive).
Turning to `CC(=O)O[C@H]1c2ccccc2-c2c3c(cc4c2[C@@H]1N(C(C)=O)CC4)OCO3`, the “caspase activation” value was 2.19% (inactive).
`C=CC(CCCCC)C1C(=O)NC(=O)C1C(=O)C1C2C(C)CC(C(=O)O)CC2CC1(O)C(=O)/C=C/C` (configuration not stated): the “caspase activation” value was 1.81% (inactive).
In the case of `O[C@H]1c2ccccc2-c2c3c(cc4c2[C@@H]1NCC4)OCO3`, the “caspase activation” value is 5.72% (inactive).
For `C[C@]12CCC[C@](C)(C(=O)O)[C@@H]1CC[C@@]1(C)c3cocc3CC[C@H]21`, the “caspase activation” value is -1.17% (inactive).
Next, `COc1cc(C2OCC3C(c4ccc(O)c(OC)c4)OCC23)ccc1O` (configuration not stated): 3.13% [at 9.19 µM] (inactive); `COc1cc(O)c(C(=O)[C@@H]2[C@H](CC=C(C)C)C(C)=CC[C@H]2c2ccccc2)c(O)c1`: 19.8% (inactive).
Next, `C[n+]1cc2cc(C(N)=O)[nH]c3c(=N)c(Cl)c(N)c1c23`: -1.33% (inactive).
Consider `COc1cc2c(c(O)c1O)C(=O)c1c(coc1C)C2=O`, for which the “caspase activation” value is 13.1% (inactive).
For the molecule `CCC(=O)N[C@@H](C[C@H](C)C(Cl)(Cl)Cl)C(=O)N1C(=O)C=C(OC)[C@@H]1CC(C)C`, the “caspase activation” value was -1.08% (inactive).
As for `O=c1cc(-c2ccc(O)c(O)c2)oc2cc(O[C@@H]3O[C@H](CO)[C@@H](O)[C@H](O)[C@H]3O)cc(O)c12`, the figure is -4.03% (inactive); as for `C/C1=C/[C@@H](C)[C@H](O)[C@@H](O)/C=C/CC/C=C/C(=O)O[C@@H]1[C@H](C)C(=O)CCCC1CC(=O)NC(=O)C1`, -1.24% (inactive).
As for `CN1CC[C@]2(c3cccc4c3N[C@H]3N(C)CC[C@@]43[C@]34CCN(C)[C@H]3Nc3ccccc34)c3ccccc3N[C@H]12`, the figure is 18.4% (inactive); as for `CC(=O)Oc1cc2c(c(OC(C)=O)c1C1CCc3cc(Cl)c(Cl)n31)C(=O)n1c-2cc(Cl)c1Cl` (configuration not stated), -3.15% (inactive); as for `COc1cc2c(cc1OC)[C@@H](c1ccc3c(c1)OCO3)C(C)C(C)C2=O` (some centres not stated), -2.7% (inactive).
Next, `C/C=C(/C)c1c(Cl)c(O)c(C)c2c1Oc1c(Cl)c(O)c(Cl)c(C)c1C(=O)O2`: -1.7% (inactive); `CC(C)C[C@@H]1c2c(O)c(C=O)c(O)c(C=O)c2O[C@]2(C)C=C[C@@H](C(C)C)C[C@H]12`: 1.26% (inactive); `C/C=C(/C)c1cc(O)c(C)c2c1Oc1cc(O)cc(C)c1C(=O)O2`: 3.03% (inactive).
Turning to `CC(C)[C@]12CC[C@@]3(C)[C@H](C)CC[C@H](O)[C@@]3(CC1)c1cc3c(cc12)[nH]c1ccccc13`, the “caspase activation” value is 4.98% (inactive).
Next, `C[C@H]1C=C[C@H]2CCCC[C@@H]2[C@H]1C(=O)[C@H]1CC2=C(C(=O)O)CCN2C1=O`: -1.16% (inactive); `C/C=C(/C)c1c(Cl)c(OC)c(C)c2c1Oc1c(Cl)c(O)c(Cl)c(C)c1C(=O)O2`: 6.21% (inactive).
Next, `C/C(=C\CC[C@@H](C)[C@H]1CC[C@]2(C)C3=CCC4C(C)(C)[C@@H](O)C[C@@H](O)[C@]4(C)C3[C@H](O)C[C@@]12C)CO` (some centres not stated): 9.72% (inactive); `COC12OC1(C13OC1(OC)C(=O)c1cc4cc(C)oc(=O)c4c(O)c1C3O)C(O)c1c(cc3cc(C)oc(=O)c3c1O)C2=O` (configuration not stated): -0.518% (inactive).
Next, `CO[C@H]1[C@@H](OC(=O)/C(C)=C\[C@@H]2O[C@@H]2[C@H]2O[C@H]2C)[C@H](O)[C@H](OCC23C[C@@H]4[C@H](C)CC[C@H]4C4(C=O)CC2C=C(C(C)C)C34C(=O)O)O[C@@H]1C` (some centres not stated): 4.73% (inactive).
